# Measurements from paper PMC11006913.
# Positions count from the first letter of the chain named.
# What was measured:
# Assay in all cases: PBM; 200 nM protein, PBS
# Settings in all cases: dsDNA, one strand shown
# HOXB9 [1] = molecular target: HOXB9 (Homo sapiens, UniProt P17482 171-250)
# HOXB9 [2] = molecular target: HOXB9 (Homo sapiens, UniProt P17482 171-250, R186Q)
# NKX2-6 [3] = molecular target: T1, NKX2-6 (Homo sapiens, UniProt A6NCS4 118-204, R150C)
# T1 sequence: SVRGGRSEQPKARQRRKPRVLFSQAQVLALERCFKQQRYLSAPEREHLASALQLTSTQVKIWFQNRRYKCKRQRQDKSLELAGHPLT
# NKX3-2 [4] = molecular target: NKX3-2 (Homo sapiens, UniProt P78367 192-278, P234S)
# NKX3-2 [5] = molecular target: NKX3-2 (Homo sapiens, UniProt P78367 192-278)
# HOXC9 [6] = molecular target: HOXC9 (Homo sapiens, UniProt P31274 178-260)
# PROP1 [7] = molecular target: PROP1 (Homo sapiens, UniProt O75360 56-141)
# HOXC9 [8] = molecular target: HOXC9 (Homo sapiens, UniProt P31274 178-260, R222W)
# CRX = CRX (Homo sapiens, UniProt O43186 26-111, E42D)
# ALX1 [9] = molecular target: ALX1 (Homo sapiens, UniProt Q15699 118-204, L144V)
# ALX1 [10] = molecular target: ALX1 (Homo sapiens, UniProt Q15699 118-204, L144R)
# ALX1 [11] = molecular target: ALX1 (Homo sapiens, UniProt Q15699 118-204)
# NKX2-6 [12] = molecular target: T2, NKX2-6 (Homo sapiens, UniProt A6NCS4 118-204)
# T2 sequence: T1 sequence with C33R
# NKX2-6 [13] = molecular target: T3, NKX2-6 (Homo sapiens, UniProt A6NCS4 118-204, F151L)
# T3 sequence: T1 sequence with C33R, F34L
# ALX3 [14] = molecular target: ALX3 (Homo sapiens, UniProt O95076 139-225, N203Q)
# HOXD13 [15] = molecular target: HOXD13 (Homo sapiens, UniProt P35453 263-343, T313R)
# HOXD13 [16] = molecular target: HOXD13 (Homo sapiens, UniProt P35453 263-343)
# ALX3 [17] = molecular target: ALX3 (Homo sapiens, UniProt O95076 139-225)
# ALX3 [18] = molecular target: ALX3 (Homo sapiens, UniProt O95076 139-225, L168Q)
# HOXD13 [19] = molecular target: HOXD13 (Homo sapiens, UniProt P35453 263-343, T313A)
# ALX3 [20] = molecular target: ALX3 (Homo sapiens, UniProt O95076 139-225, L168V)
# ALX3 [21] = molecular target: ALX3 (Homo sapiens, UniProt O95076 139-225, N203S)
# PROP1 [22] = molecular target: PROP1 (Homo sapiens, UniProt O75360 56-141, R99H)
# PROP1 [23] = molecular target: PROP1 (Homo sapiens, UniProt O75360 56-141, F88S)
# MSX2 = MSX2 (Homo sapiens, UniProt P35548 130-214, R199I)
# Sequence of MSX2 (P35548 130-214 R199I): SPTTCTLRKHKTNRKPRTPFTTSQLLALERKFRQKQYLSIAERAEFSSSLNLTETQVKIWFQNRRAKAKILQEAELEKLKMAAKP
# Sequence of ALX1 (Homo sapiens, UniProt Q15699 118-204, L144R) (Q15699 118-204 L144R): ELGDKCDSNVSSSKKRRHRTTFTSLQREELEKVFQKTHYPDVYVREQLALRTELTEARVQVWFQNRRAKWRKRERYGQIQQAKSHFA
# Sequence of NKX3-2 (Homo sapiens, UniProt P78367 192-278) (P78367 192-278): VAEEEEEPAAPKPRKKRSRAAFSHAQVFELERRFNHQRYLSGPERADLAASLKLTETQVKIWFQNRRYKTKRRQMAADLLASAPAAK
# Sequence of HOXB9 (Homo sapiens, UniProt P17482 171-250, R186Q) (P17482 171-250 R186Q): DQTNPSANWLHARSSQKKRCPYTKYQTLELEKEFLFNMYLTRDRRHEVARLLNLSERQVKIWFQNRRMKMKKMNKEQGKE
# Sequence of ALX1 (Homo sapiens, UniProt Q15699 118-204) (Q15699 118-204): as the sequence (Q15699 118-204 L144R) above, with R27L counted along it
# Sequence of HOXC9 (Homo sapiens, UniProt P31274 178-260) (P31274 178-260): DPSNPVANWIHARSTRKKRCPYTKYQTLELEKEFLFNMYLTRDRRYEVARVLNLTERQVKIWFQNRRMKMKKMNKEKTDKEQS
# Sequence of NKX3-2 (Homo sapiens, UniProt P78367 192-278, P234S) (P78367 192-278 P234S): as the sequence (P78367 192-278) above, with P43S counted along it
# Sequence of ALX1 (Homo sapiens, UniProt Q15699 118-204, L144V) (Q15699 118-204 L144V): as the sequence (Q15699 118-204 L144R) above, with R27V counted along it
# Sequence of HOXB9 (Homo sapiens, UniProt P17482 171-250) (P17482 171-250): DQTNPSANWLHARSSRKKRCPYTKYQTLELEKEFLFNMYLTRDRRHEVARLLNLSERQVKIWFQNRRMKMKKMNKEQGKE
# Sequence of CRX (O43186 26-111 E42D): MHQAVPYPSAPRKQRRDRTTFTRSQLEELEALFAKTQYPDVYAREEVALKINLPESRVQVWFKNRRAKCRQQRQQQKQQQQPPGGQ
# Sequence of HOXD13 (Homo sapiens, UniProt P35453 263-343, T313A) (P35453 263-343 T313A): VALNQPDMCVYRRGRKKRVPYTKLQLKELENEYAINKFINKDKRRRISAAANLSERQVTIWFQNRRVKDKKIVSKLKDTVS
# Sequence of HOXC9 (Homo sapiens, UniProt P31274 178-260, R222W) (P31274 178-260 R222W): as the sequence (P31274 178-260) above, with R45W counted along it
# Sequence of HOXD13 (Homo sapiens, UniProt P35453 263-343, T313R) (P35453 263-343 T313R): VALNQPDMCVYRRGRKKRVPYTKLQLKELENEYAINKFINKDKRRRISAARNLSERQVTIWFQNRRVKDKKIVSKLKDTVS
# Sequence of PROP1 (Homo sapiens, UniProt O75360 56-141) (O75360 56-141): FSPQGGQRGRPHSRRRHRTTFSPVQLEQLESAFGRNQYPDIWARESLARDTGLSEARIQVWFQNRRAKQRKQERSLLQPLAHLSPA
# Sequence of HOXD13 (Homo sapiens, UniProt P35453 263-343) (P35453 263-343): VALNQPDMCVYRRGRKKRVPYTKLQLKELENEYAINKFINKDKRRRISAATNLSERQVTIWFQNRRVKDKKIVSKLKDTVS
# Sequence of ALX3 (Homo sapiens, UniProt O95076 139-225, N203Q) (O95076 139-225 N203Q): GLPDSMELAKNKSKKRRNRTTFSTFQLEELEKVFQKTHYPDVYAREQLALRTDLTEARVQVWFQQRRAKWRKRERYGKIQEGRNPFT
# Sequence of PROP1 (Homo sapiens, UniProt O75360 56-141, F88S) (O75360 56-141 F88S): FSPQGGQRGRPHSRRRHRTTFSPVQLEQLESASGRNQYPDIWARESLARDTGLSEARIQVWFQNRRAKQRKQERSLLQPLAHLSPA
# Sequence of ALX3 (Homo sapiens, UniProt O95076 139-225) (O95076 139-225): as the sequence (O95076 139-225 N203Q) above, with Q65N counted along it
# Sequence of PROP1 (Homo sapiens, UniProt O75360 56-141, R99H) (O75360 56-141 R99H): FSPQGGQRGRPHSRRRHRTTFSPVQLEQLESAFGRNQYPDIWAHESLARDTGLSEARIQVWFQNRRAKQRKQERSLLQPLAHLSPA
# Sequence of ALX3 (Homo sapiens, UniProt O95076 139-225, L168V) (O95076 139-225 L168V): as the sequence (O95076 139-225 N203Q) above, with L30V, Q65N counted along it
# Sequence of ALX3 (Homo sapiens, UniProt O95076 139-225, L168Q) (O95076 139-225 L168Q): as the sequence (O95076 139-225 N203Q) above, with L30Q, Q65N counted along it
# Sequence of ALX3 (Homo sapiens, UniProt O95076 139-225, N203S) (O95076 139-225 N203S): as the sequence (O95076 139-225 N203Q) above, with Q65S counted along it
sequence,measurement,setting,value
AGGCTAAT,binding signal,HOXB9 [1],"9.89 upbm affinity estimate (log intensity, higher = more binding, comparable within an allelic series)"
same,binding signal,HOXB9 [2],"9.92 upbm affinity estimate (log intensity, higher = more binding, comparable within an allelic series)"
CATTTAAA,binding signal,HOXB9 [1],"10.7 upbm affinity estimate (log intensity, higher = more binding, comparable within an allelic series)"
same,binding signal,HOXB9 [2],"10.6 upbm affinity estimate (log intensity, higher = more binding, comparable within an allelic series)"
CATTACTA,binding signal,HOXB9 [1],"10.6 upbm affinity estimate (log intensity, higher = more binding, comparable within an allelic series)"
same,binding signal,HOXB9 [2],"10.5 upbm affinity estimate (log intensity, higher = more binding, comparable within an allelic series)"
AAGCAATA,binding signal,HOXB9 [1],"10.1 upbm affinity estimate (log intensity, higher = more binding, comparable within an allelic series)"
same,binding signal,HOXB9 [2],"10.1 upbm affinity estimate (log intensity, higher = more binding, comparable within an allelic series)"
ACAGGGGG,binding signal,NKX2-6 [3],"9.27 upbm affinity estimate (log intensity, higher = more binding, comparable within an allelic series)"
AAGTGCTC,binding signal,NKX2-6 [3],"11.6 upbm affinity estimate (log intensity, higher = more binding, comparable within an allelic series)"
same,binding signal,NKX3-2 [4],"12.5 upbm affinity estimate (log intensity, higher = more binding, comparable within an allelic series)"
same,binding signal,NKX3-2 [5],"12.7 upbm affinity estimate (log intensity, higher = more binding, comparable within an allelic series)"
GTCGATAA,binding signal,HOXC9 [6],"10.9 upbm affinity estimate (log intensity, higher = more binding, comparable within an allelic series)"
same,binding signal,PROP1 [7],"8.04 upbm affinity estimate (log intensity, higher = more binding, comparable within an allelic series)"
same,binding signal,HOXC9 [8],"10.3 upbm affinity estimate (log intensity, higher = more binding, comparable within an allelic series)"
GATTAAGA,binding signal,CRX,"12.7 upbm affinity estimate (log intensity, higher = more binding, comparable within an allelic series)"
AACTAATC,binding signal,CRX,"12.7 upbm affinity estimate (log intensity, higher = more binding, comparable within an allelic series)"
AAGTACAT,binding signal,NKX2-6 [3],"11.6 upbm affinity estimate (log intensity, higher = more binding, comparable within an allelic series)"
same,binding signal,NKX3-2 [4],"12.4 upbm affinity estimate (log intensity, higher = more binding, comparable within an allelic series)"
same,binding signal,NKX3-2 [5],"12.6 upbm affinity estimate (log intensity, higher = more binding, comparable within an allelic series)"
ATTGCACA,binding signal,HOXC9 [6],"10.8 upbm affinity estimate (log intensity, higher = more binding, comparable within an allelic series)"
AAAGTGGT,binding signal,NKX2-6 [3],"11.7 upbm affinity estimate (log intensity, higher = more binding, comparable within an allelic series)"
same,binding signal,NKX3-2 [4],"12.7 upbm affinity estimate (log intensity, higher = more binding, comparable within an allelic series)"
same,binding signal,NKX3-2 [5],"12.8 upbm affinity estimate (log intensity, higher = more binding, comparable within an allelic series)"
CCGTGGGA,binding signal,NKX2-6 [3],"9.37 upbm affinity estimate (log intensity, higher = more binding, comparable within an allelic series)"
same,binding signal,ALX1 [9],"6.49 upbm affinity estimate (log intensity, higher = more binding, comparable within an allelic series)"
same,binding signal,ALX1 [10],"6.42 upbm affinity estimate (log intensity, higher = more binding, comparable within an allelic series)"
same,binding signal,ALX1 [11],"6.53 upbm affinity estimate (log intensity, higher = more binding, comparable within an allelic series)"
AAGTGCAC,binding signal,NKX2-6 [3],"11.6 upbm affinity estimate (log intensity, higher = more binding, comparable within an allelic series)"
same,binding signal,NKX3-2 [4],"12.6 upbm affinity estimate (log intensity, higher = more binding, comparable within an allelic series)"
same,binding signal,NKX3-2 [5],"12.7 upbm affinity estimate (log intensity, higher = more binding, comparable within an allelic series)"
AAAGTGCA,binding signal,NKX2-6 [3],"11.2 upbm affinity estimate (log intensity, higher = more binding, comparable within an allelic series)"
same,binding signal,NKX2-6 [12],"12.2 upbm affinity estimate (log intensity, higher = more binding, comparable within an allelic series)"
same,binding signal,NKX2-6 [13],"10.1 upbm affinity estimate (log intensity, higher = more binding, comparable within an allelic series)"
GCCCACGA,binding signal,NKX2-6 [3],"9.49 upbm affinity estimate (log intensity, higher = more binding, comparable within an allelic series)"
same,binding signal,ALX1 [9],"6.38 upbm affinity estimate (log intensity, higher = more binding, comparable within an allelic series)"
same,binding signal,ALX1 [10],"6.28 upbm affinity estimate (log intensity, higher = more binding, comparable within an allelic series)"
same,binding signal,ALX1 [11],"6.37 upbm affinity estimate (log intensity, higher = more binding, comparable within an allelic series)"
CCGTGCCG,binding signal,NKX2-6 [3],"9.27 upbm affinity estimate (log intensity, higher = more binding, comparable within an allelic series)"
same,binding signal,ALX3 [14],"7.7 upbm affinity estimate (log intensity, higher = more binding, comparable within an allelic series)"
same,binding signal,HOXD13 [15],"9.53 upbm affinity estimate (log intensity, higher = more binding, comparable within an allelic series)"
same,binding signal,HOXD13 [16],"9.45 upbm affinity estimate (log intensity, higher = more binding, comparable within an allelic series)"
same,binding signal,ALX3 [17],"7.7 upbm affinity estimate (log intensity, higher = more binding, comparable within an allelic series)"
same,binding signal,ALX3 [18],"7.76 upbm affinity estimate (log intensity, higher = more binding, comparable within an allelic series)"
same,binding signal,HOXD13 [19],"9.84 upbm affinity estimate (log intensity, higher = more binding, comparable within an allelic series)"
same,binding signal,ALX3 [20],"7.72 upbm affinity estimate (log intensity, higher = more binding, comparable within an allelic series)"
same,binding signal,ALX3 [21],"7.71 upbm affinity estimate (log intensity, higher = more binding, comparable within an allelic series)"
AGCCCCCG,binding signal,NKX2-6 [3],"9.1 upbm affinity estimate (log intensity, higher = more binding, comparable within an allelic series)"
same,binding signal,PROP1 [7],"6.76 upbm affinity estimate (log intensity, higher = more binding, comparable within an allelic series)"
same,binding signal,PROP1 [22],"6.62 upbm affinity estimate (log intensity, higher = more binding, comparable within an allelic series)"
same,binding signal,PROP1 [23],"6.15 upbm affinity estimate (log intensity, higher = more binding, comparable within an allelic series)"
GCAATCAA,binding signal,MSX2,"10.9 upbm affinity estimate (log intensity, higher = more binding, comparable within an allelic series)"
AAGTGGCA,binding signal,NKX2-6 [3],"11.6 upbm affinity estimate (log intensity, higher = more binding, comparable within an allelic series)"
same,binding signal,NKX3-2 [4],"12.6 upbm affinity estimate (log intensity, higher = more binding, comparable within an allelic series)"
same,binding signal,NKX3-2 [5],"12.7 upbm affinity estimate (log intensity, higher = more binding, comparable within an allelic series)"
AAGGCCCA,binding signal,NKX2-6 [3],"9.71 upbm affinity estimate (log intensity, higher = more binding, comparable within an allelic series)"
same,binding signal,NKX3-2 [4],"10.7 upbm affinity estimate (log intensity, higher = more binding, comparable within an allelic series)"
same,binding signal,NKX3-2 [5],"10.7 upbm affinity estimate (log intensity, higher = more binding, comparable within an allelic series)"
CACTTACA,binding signal,NKX2-6 [3],"11.6 upbm affinity estimate (log intensity, higher = more binding, comparable within an allelic series)"
same,binding signal,NKX2-6 [13],"10.6 upbm affinity estimate (log intensity, higher = more binding, comparable within an allelic series)"
same,binding signal,NKX3-2 [4],"12.6 upbm affinity estimate (log intensity, higher = more binding, comparable within an allelic series)"
same,binding signal,NKX3-2 [5],"12.6 upbm affinity estimate (log intensity, higher = more binding, comparable within an allelic series)"
ATTAGAGG,binding signal,HOXC9 [6],"10.9 upbm affinity estimate (log intensity, higher = more binding, comparable within an allelic series)"
same,binding signal,HOXC9 [8],"10.2 upbm affinity estimate (log intensity, higher = more binding, comparable within an allelic series)"
CGCGGGCC,binding signal,NKX2-6 [3],"9.38 upbm affinity estimate (log intensity, higher = more binding, comparable within an allelic series)"
same,binding signal,ALX1 [9],"6.41 upbm affinity estimate (log intensity, higher = more binding, comparable within an allelic series)"
same,binding signal,ALX1 [10],"6.28 upbm affinity estimate (log intensity, higher = more binding, comparable within an allelic series)"
same,binding signal,NKX3-2 [4],"10.4 upbm affinity estimate (log intensity, higher = more binding, comparable within an allelic series)"
same,binding signal,ALX1 [11],"6.3 upbm affinity estimate (log intensity, higher = more binding, comparable within an allelic series)"
same,binding signal,NKX3-2 [5],"10.4 upbm affinity estimate (log intensity, higher = more binding, comparable within an allelic series)"
CGTAACGC,binding signal,HOXC9 [6],"10.6 upbm affinity estimate (log intensity, higher = more binding, comparable within an allelic series)"
ACCCTGCC,binding signal,NKX2-6 [3],"9.52 upbm affinity estimate (log intensity, higher = more binding, comparable within an allelic series)"
same,binding signal,HOXD13 [15],"9.6 upbm affinity estimate (log intensity, higher = more binding, comparable within an allelic series)"
same,binding signal,HOXD13 [16],"9.65 upbm affinity estimate (log intensity, higher = more binding, comparable within an allelic series)"
same,binding signal,HOXD13 [19],"9.68 upbm affinity estimate (log intensity, higher = more binding, comparable within an allelic series)"
ACAAGTGC,binding signal,NKX2-6 [3],"11.5 upbm affinity estimate (log intensity, higher = more binding, comparable within an allelic series)"
same,binding signal,NKX2-6 [13],"10.6 upbm affinity estimate (log intensity, higher = more binding, comparable within an allelic series)"
TATCTCAA,binding signal,HOXC9 [6],"11 upbm affinity estimate (log intensity, higher = more binding, comparable within an allelic series)"
GAACATTC,binding signal,HOXC9 [6],"10.5 upbm affinity estimate (log intensity, higher = more binding, comparable within an allelic series)"
